The source of these data is PubChem BioAssay.

Test [1] relates to Plasmodium falciparum Sir2 (PF13_0152, Sir2A). Description: Plasmodium falciparum Sir2A binding compounds – biochemical, small-molecule microarray, 635 nm fluorescence, primary screen (AID 1098).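 Further: score merges spot fluorescence intensity with its signal-to-noise ratio.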 Conditions: fluorescence 635 nm, higher = more signal.
Test [2] is described as follows: probe aDKK1 binding to arrayed compounds – biochemical, biotinylated probe, 635/667 nm fluorescence, primary screen (AID 1099).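 Further: score merges 667nm spot fluorescence with signal to noise across triplicate slides.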 The conditions noted are these: small-molecule microarray, higher = more signal.
A short description of test [3]: probe aCHRDL2 binding to arrayed compounds – biochemical, biotinylated probe, 635/667 nm fluorescence, primary screen (AID 1100). The conditions noted are these: small-molecule microarray, higher = more signal.
A short description of test [4]: change in splice reporter luminescence, either direction, cell-based, HEK293, spliceosome inhibition project, primary screen (AID 1101).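 Further: HEK293 cells carrying a splicing-competent luciferase reporter gene; test concentration not given here.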 The conditions noted are these: HEK293 splicing luciferase reporter, 24 h, higher = more signal, called active from +8 up or from −8 down. A general note: In a reporter assay the amount or activity of a reporter protein is the signal.

The target in test [5] is Fibroblast growth factor 10 (Homo sapiens) (UniProt O15520). Briefly: compounds binding fibroblast growth factor 10 – biochemical, small-molecule microarray, 635 nm fluorescence, primary screen (AID 1102). Conditions: FGF10 binding, fluorescence 635 nm, higher = more signal.
Fibroblast growth factor 10 (Homo sapiens), sequence (O15520 whole entry, looked up): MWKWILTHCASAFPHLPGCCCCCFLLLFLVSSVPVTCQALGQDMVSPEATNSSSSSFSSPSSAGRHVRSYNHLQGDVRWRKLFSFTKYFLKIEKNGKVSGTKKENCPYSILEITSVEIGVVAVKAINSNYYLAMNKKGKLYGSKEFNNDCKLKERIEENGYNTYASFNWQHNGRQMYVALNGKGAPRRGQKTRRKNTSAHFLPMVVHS
Test [6] deals with glycogen synthase kinase-3 (GSK3A per assay name; protocol says GSK3B). Briefly: compounds binding glycogen synthase kinase-3 – biochemical, small-molecule microarray, 635 nm fluorescence, GSK3A, primary screen (AID 1103). Further: the record names both GSK3A and GSK3B. The conditions noted are these: fluorescence 635 nm, higher = more signal.
Test [7] deals with Epidermal growth factor receptor (Homo sapiens) (UniProt P00533). Briefly: compounds binding epidermal growth factor receptor – biochemical, small-molecule microarray, 635 nm fluorescence, primary screen (AID 1104).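 Further: score merges 667 nm emission intensity with spot signal to noise over triplicate slides.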 Conditions: EGFR binding, higher = more signal.
Epidermal growth factor receptor (Homo sapiens), sequence (P00533 whole entry, looked up): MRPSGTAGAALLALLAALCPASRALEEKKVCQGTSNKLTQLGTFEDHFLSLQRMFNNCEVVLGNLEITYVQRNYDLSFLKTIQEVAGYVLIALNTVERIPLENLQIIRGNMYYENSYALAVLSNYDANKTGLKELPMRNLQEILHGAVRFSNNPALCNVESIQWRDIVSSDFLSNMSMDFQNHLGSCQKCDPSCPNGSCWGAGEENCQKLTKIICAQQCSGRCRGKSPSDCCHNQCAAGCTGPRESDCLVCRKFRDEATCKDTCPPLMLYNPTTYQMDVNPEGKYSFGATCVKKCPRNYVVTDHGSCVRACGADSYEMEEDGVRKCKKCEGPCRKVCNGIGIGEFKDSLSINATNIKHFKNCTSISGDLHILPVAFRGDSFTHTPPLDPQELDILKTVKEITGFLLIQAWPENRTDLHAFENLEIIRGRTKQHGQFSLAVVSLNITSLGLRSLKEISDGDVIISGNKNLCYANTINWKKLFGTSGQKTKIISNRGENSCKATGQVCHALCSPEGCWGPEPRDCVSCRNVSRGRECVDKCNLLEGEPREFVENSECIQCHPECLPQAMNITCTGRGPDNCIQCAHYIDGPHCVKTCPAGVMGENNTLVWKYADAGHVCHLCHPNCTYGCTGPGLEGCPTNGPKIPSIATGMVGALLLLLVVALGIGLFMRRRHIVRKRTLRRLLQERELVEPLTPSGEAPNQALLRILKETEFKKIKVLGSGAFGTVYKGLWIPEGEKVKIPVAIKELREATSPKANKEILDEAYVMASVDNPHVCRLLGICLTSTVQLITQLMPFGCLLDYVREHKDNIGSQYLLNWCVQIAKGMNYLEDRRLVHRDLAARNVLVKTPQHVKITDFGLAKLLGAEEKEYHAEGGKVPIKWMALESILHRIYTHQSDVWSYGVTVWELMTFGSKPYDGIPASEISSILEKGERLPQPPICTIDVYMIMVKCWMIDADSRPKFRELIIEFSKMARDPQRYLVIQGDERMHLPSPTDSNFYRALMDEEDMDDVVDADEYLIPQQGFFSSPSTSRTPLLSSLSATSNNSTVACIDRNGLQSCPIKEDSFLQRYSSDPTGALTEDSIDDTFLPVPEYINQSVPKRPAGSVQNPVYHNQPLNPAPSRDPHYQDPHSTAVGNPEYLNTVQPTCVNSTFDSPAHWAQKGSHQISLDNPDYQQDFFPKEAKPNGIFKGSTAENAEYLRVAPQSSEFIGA
In test [8] the target is Follistatin-related protein 3 (Homo sapiens) (UniProt O95633). Description: compounds binding follistatin-related protein 3 – biochemical, small-molecule microarray, 635 nm fluorescence, primary screen (AID 1105).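 Further: score merges emission near 667 nm and signal to noise per printed spot across three slides.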 The conditions noted are these: FSTL3 binding, higher = more signal.
Follistatin-related protein 3 (Homo sapiens), sequence (O95633 whole entry, looked up): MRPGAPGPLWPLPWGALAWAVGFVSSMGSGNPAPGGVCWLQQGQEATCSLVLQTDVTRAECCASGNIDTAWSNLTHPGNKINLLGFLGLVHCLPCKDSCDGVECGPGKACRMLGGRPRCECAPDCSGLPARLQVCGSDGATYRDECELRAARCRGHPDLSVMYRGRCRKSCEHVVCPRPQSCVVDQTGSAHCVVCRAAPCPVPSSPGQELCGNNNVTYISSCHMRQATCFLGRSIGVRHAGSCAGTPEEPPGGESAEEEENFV
For test [9], the target named is Dickkopf-related protein 1 (Homo sapiens) (UniProt O94907). Description: small molecules binding DKK1 protein – biochemical, small-molecule microarray, 635 nm fluorescence scan, primary screen (AID 1106).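 Further: score merges emission near 667 nm with signal to noise over three replicate slides.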 Conditions: higher = more signal.
Dickkopf-related protein 1 (Homo sapiens), sequence (O94907 whole entry, looked up): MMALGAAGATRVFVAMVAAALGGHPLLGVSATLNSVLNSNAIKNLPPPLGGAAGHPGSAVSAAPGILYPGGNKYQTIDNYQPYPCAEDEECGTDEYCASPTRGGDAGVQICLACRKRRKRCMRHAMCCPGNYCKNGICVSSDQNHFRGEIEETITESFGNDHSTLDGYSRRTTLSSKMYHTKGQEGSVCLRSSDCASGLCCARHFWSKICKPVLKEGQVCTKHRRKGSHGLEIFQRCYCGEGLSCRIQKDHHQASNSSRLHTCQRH
Test [10] concerns Inhibin beta A chain (activin A). Briefly: small molecules binding activin A – biochemical, small-molecule microarray, 635 nm fluorescence scan, primary screen (AID 1107).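 Further: mouse activin A protein probed at 4.33 µg/mL on printed slides; score merges bound-protein fluorescence near 667 nm with spot signal-to-noise.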 The conditions noted are these: INHBA, higher = more signal.
Test [11] concerns Human papillomavirus type 1a protein E7 (residues 44-93). Description: small molecules binding HPV E7 44-93 – biochemical, small-molecule microarray, residues 44-93, 635 nm fluorescence, primary screen (AID 1108).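 Further: E7 fragment applied at 1 µg/mL in TBST for 1 h at 4 C; score combines spot fluorescence with its signal to noise ratio.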 Conditions: fluorescence 635 nm, higher = more signal.
Test [12] is described as follows: hepatitis C replication reporter changes, two-sided – Huh7 cells, luciferase reporter, HCV replication inhibitor project, primary screen (AID 1109).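 Further: huh7 hepatoma cells harbouring a luciferase neomycin HCV replicon reporter; luciferase luminescence as measure of HCV replicon replication; test concentration not given here.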 The conditions noted are these: Huh7 HCV replicon luciferase reporter, 48 h; higher = more signal.
Test [13] deals with Left-right determination factor 2 (Homo sapiens) (UniProt O00292). Briefly: small molecules binding LEFTY2 protein – biochemical, small-molecule microarray, 635 nm fluorescence scan, primary screen (AID 1110). The conditions noted are these: higher = more signal.
Left-right determination factor 2 (Homo sapiens), sequence (O00292 whole entry, looked up): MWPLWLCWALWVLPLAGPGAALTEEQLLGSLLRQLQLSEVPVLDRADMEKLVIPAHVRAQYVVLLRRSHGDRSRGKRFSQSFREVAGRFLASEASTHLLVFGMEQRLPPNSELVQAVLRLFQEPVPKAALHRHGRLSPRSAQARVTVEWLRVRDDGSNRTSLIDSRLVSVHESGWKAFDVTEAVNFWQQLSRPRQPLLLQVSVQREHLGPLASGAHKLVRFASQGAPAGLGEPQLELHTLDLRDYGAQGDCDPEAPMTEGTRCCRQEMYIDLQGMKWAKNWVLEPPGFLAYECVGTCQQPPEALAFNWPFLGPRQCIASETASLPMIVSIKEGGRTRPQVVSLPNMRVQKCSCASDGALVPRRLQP
The target in test [14] is Calmodulin-1 (Homo sapiens) (UniProt P0DP23). Briefly: small molecules binding calmodulin-1 with EGTA – biochemical, small-molecule microarray, Cy5-labelled CALM1, profiling panel (AID 1111).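 Further: labelled calmodulin applied in Tris saline Tween buffer holding calcium plus EGTA and DTT.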 Conditions: Cy5-CALM1 binding fluorescence, higher = more signal.
Test [15] shares this target. Description: small molecules binding Ca-loaded calmodulin-1 – biochemical, small-molecule microarray, Cy5-labelled CALM1, plus calcium, artefact control for SMM control-protein annotation, profiling panel (AID 1112).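 Further: score merges spot fluorescence with signal to noise from triplicate slides.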 The conditions noted are these: Cy5-CALM1 binding fluorescence, higher = more signal.
A short description of test [16]: probe aWnt5a binding to arrayed compounds – biochemical, biotinylated probe, 635/667 nm fluorescence, primary screen (AID 1113).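 Further: score merges 667 nm fluorescence intensity with signal-to-noise per printed feature.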 Conditions: small-molecule microarray, higher = more signal.
Test [17] in a line: probe aShh binding to arrayed compounds – biochemical, biotinylated probe, 635/667 nm fluorescence, primary screen (AID 1114).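 Further: probe is biotin-labelled aShh protein from a stem cell growth factor screen; measures binding of labelled protein to compounds printed on the slide; score merges feature fluorescence at 667 nm with signal-to-noise.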 The conditions noted are these: small-molecule microarray, higher = more signal.
A short description of test [18]: probe aNog binding to arrayed compounds – biochemical, biotinylated probe, 635/667 nm fluorescence, primary screen (AID 1115).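 Further: probe is biotinylated aNog protein used at 0.15 µg/mL for 1 h at 4 C; z-score combines 667 nm fluorescence of each spot with its signal to noise.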 The conditions noted are these: small-molecule microarray, higher = more signal.
Test [19] has as its target Torsin-1A-interacting protein 1 (Homo sapiens) (UniProt Q5JTV8). Briefly: compound microarray binding of lysate hLAP1 – cell lysate, small-molecule microarray, COS7 lysate, 635/667 nm fluorescence, primary screen (AID 1116). The conditions noted are these: 635 nm fluorescence, higher = more signal.
Test [20] deals with Alpha-bungarotoxin (Bungarus multicinctus) (UniProt P60615). Briefly: compounds binding labelled alpha-BTX control protein – biochemical, small-molecule microarray, Alexa647 label, 635/667 nm fluorescence, artefact control for SMM control protein annotation, profiling panel (AID 1117). Conditions: alpha-BTX-A647 binding fluorescence, higher = more signal.
Alpha-bungarotoxin (Bungarus multicinctus), sequence (P60615 whole entry, looked up): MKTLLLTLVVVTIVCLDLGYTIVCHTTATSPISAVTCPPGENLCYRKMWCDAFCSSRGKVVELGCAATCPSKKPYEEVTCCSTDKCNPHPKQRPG

Activity calls are given as the source filed them.

Torsin-1A-interacting protein 1 (Homo sapiens), sequence (Q5JTV8 whole entry, looked up): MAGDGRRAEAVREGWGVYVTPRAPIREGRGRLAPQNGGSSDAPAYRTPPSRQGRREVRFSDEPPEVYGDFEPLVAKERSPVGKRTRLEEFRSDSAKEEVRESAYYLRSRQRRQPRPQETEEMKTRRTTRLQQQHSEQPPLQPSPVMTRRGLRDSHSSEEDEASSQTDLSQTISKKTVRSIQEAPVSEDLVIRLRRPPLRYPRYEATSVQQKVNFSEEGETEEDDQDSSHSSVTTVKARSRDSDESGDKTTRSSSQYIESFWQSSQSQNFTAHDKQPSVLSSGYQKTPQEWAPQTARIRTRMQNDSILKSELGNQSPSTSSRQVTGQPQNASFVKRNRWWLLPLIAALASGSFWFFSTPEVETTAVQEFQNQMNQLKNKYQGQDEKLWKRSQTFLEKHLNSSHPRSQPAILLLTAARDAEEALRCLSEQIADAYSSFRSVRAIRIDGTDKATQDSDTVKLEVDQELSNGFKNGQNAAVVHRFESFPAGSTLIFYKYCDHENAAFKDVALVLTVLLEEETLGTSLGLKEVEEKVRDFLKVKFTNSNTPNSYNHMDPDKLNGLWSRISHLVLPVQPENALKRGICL

`CCCNC(=O)OC[C@H]1O[C@H](CCON=C[C@@H](OC)[C@H](C)C=CCC(=O)OC)C=C[C@@H]1Oc1ccc(OC)cc1`: the composite z-score in [1] was 0.638; in test [2] it was -0.305; in test [3], -0.528; in test [5] it was 0.463; in test [6] it was -0.0589; in test [7], 0.15. In addition, the composite z-score in test [8] was 0.109; in [9] it was 0.482; in test [10] it was 0.717; in [11], 0.0209; in test [13], 0.453; in [14], -1.81. For the same compound, the composite z-score is -0.848 in test [15]; -0.119 in test [16]; -0.01 in test [17]; -0.318 in [18]; 0.322 in test [19]; 0.908 in [20]. The results for the z-score in [4] and in [12] were -0.213 (inactive) and -1.72, respectively.

In the case of `CCN1C(=O)[C@H]2[C@H]3[C@H](O)[C@H](O)CC(=NOC[C@@H](C)[C@H](OCc4ccccc4)C(C)C)[C@@H]3CC[C@H]2C1=O`, the composite z-score in test [1] is 1.16; in test [2], -0.035; in test [3], -0.171; in [5], 0.405; in test [6] it was 0.254; in test [7], 0.108. Besides, the composite z-score in test [8] was determined as 0.284; in test [9], 0.132; in test [10], 0.359; in test [11] it was 0.306; in test [13], 0.358; in [14] it was 0.809. The composite z-score in test [15] is 0.484; in test [16] it was -0.133; in test [17] it was -0.262; in [18], 0.124; in test [19], 0.329; in test [20], 0.234. The figures for the z-score in test [4] and in test [12] were 0.879 (inactive) and -1.47, respectively.

With `CO[C@@H]1COC(=O)[C@@H]2CCCN2C(=O)[C@@H](C)COC(=O)[C@H](COCc2ccccc2)NC(=O)CC=C[C@H]1C`, the composite z-score was 0.385 in test [1]; -0.559 in test [2]; -0.664 in test [3]; 0.613 in test [5]; 0.575 in test [6]; 0.239 in test [7]. Moreover, the composite z-score in test [8] was 0.478; in test [9] it was 0.356; in test [10], -0.235; in test [11], 0.929; in test [13] it was 0.39; in test [14], -0.142. Moreover, the composite z-score in test [15] was -0.713; in test [16] it was -0.0748; in test [17], 0.0941; in [18], -0.111; in test [19] it was 0.142; in test [20], 0.199. The results for the z-score in test [4] and in [12] were -0.425 (inactive) and 0.323, respectively.

Regarding `O=C1[C@H]2[C@H]3[C@H](O)[C@H](O)CC(=NOC[C@@H](O)COCc4ccco4)[C@@H]3CC[C@H]2C(=O)N1c1ccc(F)cc1F`, the composite z-score in test [1] is 0.365; in [2], -0.399; in test [3] it was -0.712; in test [5], 0.579; in [6], 0.318; in [7], 0.931. Also, the composite z-score was 0.499 in test [8]; 0.671 in [9]; 0.574 in [10]; 0.427 in [11]; 0.74 in [13]; -0.616 in test [14]. Besides, the composite z-score in test [15] is -1.01; in test [16], -0.0792; in test [17] it was -0.13; in test [18], -0.236; in test [19] it was 0.515; in test [20] it was -0.255. Besides, the z-score in test [4] was 0.237 (inactive); in test [12], 0.199.

As to `CC(=O)OC[C@H]1O[C@H](CCON=C(C)CCN2CCc3nc(-c4ccccc4)c(-c4ccccc4)cc3C2)C=C[C@@H]1OC(C)=O`, the composite z-score in [1] is 0.323; in test [2] it was -0.154; in [3], 0.101; in [5] it was -0.422; in test [6], 0.102; in test [7] it was 0.392. The composite z-score in test [8] is 0.189; in [9], 0.222; in test [10], 1.16; in [11] it was 1.26; in [13] it was 0.0439; in test [14], -0.205. For the same compound, the composite z-score was -0.174 in test [15]; -0.0748 in test [16]; -0.0425 in test [17]; -0.273 in test [18]; 0.624 in test [19]; 1.57 in [20]. The z-score in [4] was 0.82 (inactive); in test [12], -1.58.

On to `C[C@@H]1C=CCC(=O)OC[C@H](C)C(=O)N[C@@H](C)C(=O)OC1`, for which the composite z-score in test [1] was 0.57; in test [2] it was -0.242; in test [3], -0.791; in test [5] it was 0.336; in test [6], 0.252; in test [7], 0.282. Also, the composite z-score in test [8] is 0.413; in test [9], 0.814; in test [10], -0.658; in [11], -0.0639; in test [13] it was 0.409; in test [14], -0.556. The composite z-score in test [15] is -0.897; in test [16], -0.0721; in [17] it was 0.178; in [18], -0.141; in test [19], 0.789; in [20], -0.194. Also, the figures for the z-score in [4] and in test [12] were -0.586 (inactive) and -0.512, respectively.
